Inconclusive results are not listed. Unmarked numbers belong to inactive results. The source made the active and inactive calls. The call rests on the fitted dose curve; in most records, active means well fitted cell-killing curve with a large enough effect; inconclusive means small, poorly fitted or top-dose-only effect, or effect the other way; inactive means no such curve, though single readings can be large or run the other way.
assay: Quantitative High-Throughput drug screen in 47 multiple myeloma cell lines against the NCATS MIPE library collection: OCIMY5_PLB cell viability assay (AID 1918988); conditions: OCI-MY5 myeloma viability, ATP luminescence, 48 h; series mostly up to 45.8 µM; viability, % of control: at the top concentration; further: nearly all actives have a fitted effect of over 65% in size
Source text: PI: Beverly A. Mock Ph.D.
Laboratory of Cancer Biology and Genetics,
Center for Cancer Research, National Cancer Institute,
National Institute of Health, Bethesda, Maryland
Drug resistance and disease progression are common in multiple myeloma (MM) patients, underscoring the need for new therapeutic combinations. […] We hypothesized that effective combinations would reduce MYC expression and enhance p16 activity. […] These preclinical data identify potentially useful drug combinations for evaluation in drug-resistant MM and reveal potential mechanisms of combined drug sensitivity.
Described herein is the primary MIPE qHTS used to cherrypick compounds. Validated compounds were then further tested for potential synergistic activiy.
[1] Peat TJ, Gaikwad SM, Dubois W, Gyabaah-Kessie N, Zhang S, Gorjifard S, Phyo Z, Andres M, Hughitt VK, Simpson RM, Miller MA, Girvin AT, Taylor A, Williams D, D'Antonio N, Zhang Y, Rajagopalan A, Flietner E, Wilson K, Zhang X, Shinn P, Klumpp-Thomas C, McKnight C, Itkin Z, Chen L, Kazandijian D, Zhang J, Michalowski AM, Simmons JK, Keats J, Thomas CJ, Mock BA. Drug combinations identified by high-throughput screening promote cell cycle transition and upregulate Smad pathways in myeloma. Cancer Lett. 2023 Aug 1;568:216284. doi: 10.1016/j.canlet.2023.216284. Epub 2023 Jun 24. PMID: 37356470; PMCID: PMC10408729.
SEQUENCE No. (e.g., 1, 2, 3, etc.); […] (e.g., Cells, Incubation, Reagent, etc.); VALUE and DESCRIPTION.
1; Cells; 5 uL; white, solid bottom 1536-well Greiner assay plate.
2; Compounds; 23 nL; Kalypsis pin tool (Wako USA) equipped with a 1536-well pin head to transfer to the assay plates.
3; Incubation; 48 hours; 37C incubation.
4; Reagent;5uL; CellTiter Glo (Promega).
5; Detector; 425V; Luminescence; Viewlux PerkinElmer.
NOTES (numbers refer to Sequence numbers above)
1. The cell-based screening methods employed in this study were like those previously published. Briefly, the corresponding myeloma cell lines were screened in 1,536-well plates with 500 cells, 5-uL per well for inhibition of cell viability (assessed by measuring ATP levels with CellTiterGlo).
2. NCATS MIPE 4.0 library of approved and investigational drugs were added using the Kalypsis pin tool. Wells treated with DMSO only for 100% viability and media only for 0% viability were used as controls.
3. The assay plates were covered and incubated for 48 hours in a 37C, 5% CO2 incubator with controlled humidity.
4. After 48 hours, CellTilter-GloTM luminescent substrate mix (Promega) reagent was added to the assay plate and plates we incubated for 5 min at room temperature.
5. Signal was measured as median relative luminescence units on a ViewLux (PerkinElmer) multiplate reader.
[1] Heske CM, Davis MI, Baumgart JT, Wilson K, Gormally MV, Chen L, Zhang X, Ceribelli M, Duveau DY, Guha R, Ferrer M, Arnaldez FI, Ji J, Tran HL, Zhang Y, Mendoza A, Helman LJ, Thomas CJ. Matrix Screen Identifies Synergistic Combination of PARP Inhibitors and Nicotinamide Phosphoribosyltransferase (NAMPT) Inhibitors in Ewing Sarcoma. Clin Cancer Res. 2017 Dec 1;23(23):7301-7311. doi: 10.1158/1078-0432.CCR-17-1121. Epub 2017 Sep 12. PMID: 28899971; PMCID: PMC6636827.
Potency means the concentration at half of the fitted maximal effect.

| SMILES | Potency | viability, % of control |
| --- | --- | --- |
| CC[C@@H]1C(=O)N(C)c2cnc(Nc3ccc(C(=O)NC4CCC(N5CCN(CC6CC6)CC5)CC4)cc3OC)nc2N1C(C)C (stereo not given in full) | 0.0743 µM (active) | – |
| CC(C)(C)c1cnc(CSc2cnc(NC(=O)C3CCNCC3)s2)o1 | 0.0743 µM (active) | – |
| Cc1nc2ccc(CN(C)c3ccc(C(=O)N[C@@H](CCC(=O)O)C(=O)O)s3)cc2c(=O)[nH]1 | 5.26 µM (active) | – |
| Clc1cccc(-c2nnnn2Cc2cccnc2)c1Cl | – | 138% |
| CN(C)CCCN=c1c2ccccc2n(C)c2[nH]c(=O)n(C)c(=O)c12 | 18.7 µM (active) | – |
| COc1cc(-c2nn(C3CCC(N4CCN(C(C)=O)CC4)CC3)c3ncnc(N)c23)ccc1NC(=O)c1cc2ccccc2n1C (stereo not given) | 1.87 µM (active) | – |
| Nc1ncnc2c1c(-c1cccc(OCc3ccccc3)c1)cn2C1CC(CN2CCCC2)C1 (stereo not given) | 7.43 µM (active) | – |
| C1=CCOCc2cc(ccc2OCCN2CCCC2)Nc2nccc(n2)-c2cccc(c2)OCC1 | 2.35 µM (active) | – |
| CCOC(=O)C1=C(C)NC2=C(C(=O)CC(C)(C)C2)C1c1ccc(-c2ccccc2)cc1 (stereo not given) | 20.9 µM (active) | – |
| O=C(Nc1ncc(-c2cc(C(F)F)nn2-c2c(Cl)cccc2Cl)s1)C1CC1 | 0.296 µM (active) | – |
| COc1cc2c(Oc3ccc4[nH]c(C)cc4c3F)ncnc2cc1OCCCN1CCCC1 | 23.5 µM (active) | – |
| Cc1cn2cc(C(=O)N(C)CCO)cc(N[C@@H]3CCOc4cccc(C)c43)c2n1 | – | 176% |
| Nc1nc(Nc2ccc(S(N)(=O)=O)cc2)nn1C(=O)c1c(F)cccc1F | 7.43 µM (active) | – |
| C[C@]1(CO)CN(c2cc(C(=O)Nc3ccc4c(c3)-c3c(c(C(N)=O)nn3-c3ccc(F)cc3)CC4)c(Cl)cn2)C[C@@]1(C)CO | 8.33 µM (active) | – |
| COc1cc(C(=O)NS(=O)(=O)c2ccccc2C)ccc1Cc1cn(C)c2ccc(NC(=O)OC3CCCC3)cc12 | 18.7 µM (active) | – |
| CN1CCN(c2ccc3nc(-c4c(N)c5c(F)cccc5[nH]c4=O)[nH]c3c2)CC1 | 16.6 µM (active) | – |
| Cn1cncc1[C@@](N)(c1ccc(Cl)cc1)c1ccc2c(c1)c(-c1cccc(Cl)c1)cc(=O)n2C | 7.43 µM (active) | – |
| CC(C)(C)c1cc(NC(=O)Nc2ccc(-c3cn4c(n3)sc3cc(OCCN5CCOCC5)ccc34)cc2)no1 | 9.35 µM (active) | – |
| NC(=O)Nc1cc(-c2cccc(F)c2)sc1C(=O)N[C@H]1CCCNC1 | 0.0743 µM (active) | – |
| c1ccc2c(CCNc3ccc(Nc4ccncc4)cc3)c[nH]c2c1 | 20.9 µM (active) | – |

| SMILES | Potency | viability, % of control |
| --- | --- | --- |
| CS(=O)(=O)c1ccc(-c2cnc(N)c(C(=O)Nc3ccccc3)n2)cc1 | 2.64 µM (active) | – |
| Nc1nc(-c2nn(Cc3ccccc3F)c3ncccc23)nc(N)c1N1CCOCC1 | – | 119% |
| COC(=O)Nc1ccc(-c2nc(N3CCOCC3)c3cnn(C4CCN(Cc5cccnc5)CC4)c3n2)cc1 | 20.9 µM (active) | – |
| C#Cc1cccc(Nc2ncnc3cc(OC)c(OCCCCCCC(=O)NO)cc23)c1 | 0.0053 µM (active) | – |
| COc1ccc(-n2nc(C(N)=O)c3c2C(=O)N(c2ccc(N4CCCCC4=O)cc2)CC3)cc1 | – | 169% |
| COc1cc2c(cc1-c1c(C)noc1C)ncc1[nH]c(=O)n([C@H](C)c3ccccn3)c12 | 1.05 µM (active) | – |
| Nc1nc(NCCNc2ncc(-n3ccnc3)c(-c3ccc(Cl)cc3Cl)n2)ccc1[N+](=O)[O-] | 18.7 µM (active) | – |
| C[C@@]12O[C@@H](C[C@]1(O)CO)n1c3ccccc3c3c4c(c5c6ccccc6n2c5c31)CNC4=O | 0.526 µM (active) | – |
| Nc1cccc(-c2cc3c(Oc4cccc(O)c4)ncnc3[nH]2)c1 | 23.5 µM (active) | – |
| CN(C)Cc1c(C(=O)NCCOc2ccc(C(=O)NO)cc2)oc2ccccc12 | 0.469 µM (active) | – |
| CC[C@H](CO)Nc1nc(NCc2ccccc2)c2ncn(C(C)C)c2n1 | 18.7 µM (active) | – |
| COC(=O)c1ccc2c(C(=Nc3ccc(N(C)C(=O)CN4CCN(C)CC4)cc3)c3ccccc3)c(O)[nH]c2c1 | 7.43 µM (active) | – |
| Cc1cc(N2CCOCC2)cc2[nH]c(-c3c(NC[C@@H](O)c4cccc(Cl)c4)cc[nH]c3=O)nc12 | 1.66 µM (active) | – |
| CC[C@H]1CN2CCc3cc(OC)c(OC)cc3[C@H]2C[C@@H]1C[C@@H]1NCCc2cc(OC)c(OC)cc21 | 0.187 µM (active) | – |
| O=C(NC1CCNCC1)c1[nH]ncc1NC(=O)c1c(Cl)cccc1Cl | 0.0743 µM (active) | – |
| CN(C1CCc2c(c3ccccc3n2CC(=O)O)C1)S(=O)(=O)c1ccc(F)cc1 (stereo not given) | 4.69 µM (active) | – |
| Cc1cn2c(-c3cn[nH]c3)cnc2c(Nc2ccc(C(=O)N3CCNCC3)cc2F)n1 | 20.9 µM (active) | – |
| CCC1=C[C@@H]2CN(C1)Cc1c([nH]c3ccccc13)[C@@](C(=O)OC)(c1cc3c(cc1OC)N(C)[C@@H]1[C@@](O)(C(=O)OC)[C@H](OC(C)=O)[C@]4(CC)C=CCN5CC[C@]31[C@@H]54)C2 | 0.0066 µM (active) | – |
| CNC(=O)c1c(F)cccc1Nc1nc(Nc2cc3c(cc2OC)CCN3C(=O)CN(C)C)nc2[nH]ccc12 | 1.66 µM (active) | – |
| CC(C)c1nn(-c2c(Cl)cccc2Cl)c2nc(Cc3ccc(OCCO)cc3)[nH]c(=O)c12 | 0.0743 µM (active) | – |
